Experimental findings from PubChem BioAssay are described below.

Activity calls are given as the source filed them.

Test [1] is described as follows: binders of probe aFSTL3 on microarray, primary screen, stem cell growth factor project, biochemical, small-molecule microarray, fluorescence 635/667 (AID 1064).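 Also: measures binding of the biotinylated anti-FSTL3 antibody to printed compounds.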 The note with it: higher = more signal.
Test [2] can be described thus: binders from COS7 lysate, DM2A8 probe, primary screen, torsin A project, cell lysate, small-molecule microarray, fluorescence 635/667 (AID 1065). Particulars: higher = more signal, COS7 lysate expressing mutant human TOR1A.
A short description of test [3]: binders of probe aFGF2 on microarray, primary screen, stem cell growth factor project, biochemical, small-molecule microarray, fluorescence 635/667 (AID 1067).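 Also: measures binding of biotinylated aFGF2 protein to printed compounds on slides; z-score merges feature fluorescence and signal-to-noise across triplicate slides.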 Particulars: higher = more signal.
Test [4] can be described thus: binders of probe aFGF10 on microarray, primary screen, stem cell growth factor project, biochemical, small-molecule microarray, fluorescence 635/667 (AID 1071).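 Also: score merges 667 nm spot intensity and signal to noise from triplicate slides.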 The note with it: higher = more signal.
Test [5] has as its target Neurogenic locus notch homolog protein 2 (Homo sapiens) (UniProt Q04721). The test can be described thus: Notch2 binders on small-molecule microarrays, primary screen, biochemical, small-molecule microarray, 635 nm fluorescence, stem cell growth factors (AID 1073). The note with it: Notch2 binding, higher = more signal.
For test [6], the target named is Pro-neuregulin-1, membrane-bound isoform (Homo sapiens) (UniProt Q02297). As to the kind of experiment: NRG1 binders on small-molecule microarrays, primary screen, psychiatric disease protein project, biochemical, small-molecule microarray, fluorescence 635/667 (AID 1075).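 Also: score combines 667 nm spot fluorescence with signal to noise.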 Particulars: NRG1 binding, 635 nm fluorescence, higher = more signal.
The test system of test [7] is Neuregulin-1 EGF-like domain. The test can be described thus: binders of neuregulin-1 EGF-like domain, primary screen, biochemical, small-molecule microarray, 635 nm fluorescence (AID 1081).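 Also: binding of the protein to compounds printed on small-molecule microarray slides.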 Particulars: small-molecule microarray binding, higher = more signal.
Test [8] can be described thus: FRG1 promoter luciferase signal modulators, primary screen, FRG1 inhibition for FSHD, cell-based, C2C12 myotubes, firefly/Renilla luciferase, luminescence (AID 1084). The note with it: higher = more signal, called active from +8 up or from −8 down.
A short description of test [9]: binders of probe aFST on microarray, primary screen, stem cell growth factor project, biochemical, small-molecule microarray, fluorescence 635/667 (AID 1086).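 Also: score merges 667 nm fluorescence with signal-to-noise of each printed compound spot.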 The note with it: higher = more signal.
Test [10] in a line: binders of probe aHhip on microarray, primary screen, stem cell growth factor project, biochemical, small-molecule microarray, fluorescence 635/667 (AID 1087).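 Also: score merges spot fluorescence at 667nm with spot signal to noise ratio.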 The note with it: higher = more signal.
Test [11] concerns PRMT1 (protein arginine N-methyltransferase 1). The test can be described thus: PRMT1 binders on small-molecule microarrays, primary screen, biochemical, small-molecule microarray, 635 nm fluorescence (AID 1088).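 Also: binding of Prmt1 protein to compounds spotted on small-molecule microarray slides.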 The note with it: small-molecule microarray binding, higher = more signal.
The nature of test [12]: yeast growth modulation, basal conditions, primary screen, YJM789 clinical isolate, OD600, 24 h (AID 1089).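 Also: growth of clinical yeast isolate S. cerevisiae YJM 789 seeded 1000 cells per well; test concentration not given here.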 Particulars: S. cerevisiae YJM789 growth, higher = more signal, called active from +8 up or from −8 down.
A short description of test [13]: fission yeast growth modulation, primary screen, strain 972, OD600, 24 h, no modulator (AID 1090).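 Also: basal condition with compound alone and no growth modifier present; test concentration not given here.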 The note with it: S. pombe 972 growth, higher = more signal, called active from +8 up or from −8 down.
The nature of test [14]: S. cerevisiae growth modulation with rapamycin, primary screen, strain BY4716, OD600, 96 h (AID 1091). Also: test concentration not given here. The note with it: higher = more signal, called active from +8 up or from −8 down.
The target in test [15] is Torsin-1A-interacting protein 2 (Homo sapiens) (UniProt Q8NFQ8). As to the kind of experiment: LULL1 binders on small-molecule microarray, primary screen, cell lysate, human LULL1 lysate, 635/667 nm fluorescence (AID 1092).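 Also: probe is lysate of COS7 cells overexpressing human LULL1; score merges per-feature 667 nm fluorescence with signal-to-noise.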 The note with it: hLULL1 lysate binding, 635 nm fluorescence, higher = more signal.
The nature of test [16]: E. coli growth modulation, two-sided OD650, primary screen, E. coli filamentation project, strain DRC41, 24 h (AID 1093).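 Also: MC1000 strain lacking acrAB efflux and sulA so SOS filamentation is blocked; test concentration not given here.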 Particulars: OD650, 24 h, higher = more signal, called active from +8 up or from −8 down.
Test [17] is described as follows: small-molecule microarray binders of probe aLefty2, primary screen, biochemical, biotinylated probe, 635/667 nm fluorescence (AID 1094).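 Also: score merges spot fluorescence near 667 nm with spot signal-to-noise ratio.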 Particulars: higher = more signal.
Test [18] relates to Noggin (protein binding on small-molecule microarray). As to the kind of experiment: Noggin binders on small-molecule microarray, primary screen, biochemical, 635/667 nm fluorescence (AID 1095).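 Also: score merges 667 nm feature fluorescence with signal to noise over triplicate slides.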 Particulars: 635 nm fluorescence, higher = more signal.
The target of test [19] is Neurogenic locus notch homolog protein 3 (Homo sapiens) (UniProt Q9UM47). The test can be described thus: NOTCH3 binders on small-molecule microarray, primary screen, biochemical, 635/667 nm fluorescence (AID 1096). The note with it: NOTCH3 binding, 635 nm fluorescence, higher = more signal.
The nature of test [20]: small-molecule microarray binders of probe aEGFR, primary screen, biochemical, biotinylated probe, 635/667 nm fluorescence (AID 1097).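 Also: probe is a biotinylated anti-EGFR antibody binding compounds printed on slides; score combines fluorescence near 667 nm and signal to noise of each spot.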 The note with it: higher = more signal.

Sequence of Neurogenic locus notch homolog protein 3 (Homo sapiens) (Q9UM47 whole entry, looked up): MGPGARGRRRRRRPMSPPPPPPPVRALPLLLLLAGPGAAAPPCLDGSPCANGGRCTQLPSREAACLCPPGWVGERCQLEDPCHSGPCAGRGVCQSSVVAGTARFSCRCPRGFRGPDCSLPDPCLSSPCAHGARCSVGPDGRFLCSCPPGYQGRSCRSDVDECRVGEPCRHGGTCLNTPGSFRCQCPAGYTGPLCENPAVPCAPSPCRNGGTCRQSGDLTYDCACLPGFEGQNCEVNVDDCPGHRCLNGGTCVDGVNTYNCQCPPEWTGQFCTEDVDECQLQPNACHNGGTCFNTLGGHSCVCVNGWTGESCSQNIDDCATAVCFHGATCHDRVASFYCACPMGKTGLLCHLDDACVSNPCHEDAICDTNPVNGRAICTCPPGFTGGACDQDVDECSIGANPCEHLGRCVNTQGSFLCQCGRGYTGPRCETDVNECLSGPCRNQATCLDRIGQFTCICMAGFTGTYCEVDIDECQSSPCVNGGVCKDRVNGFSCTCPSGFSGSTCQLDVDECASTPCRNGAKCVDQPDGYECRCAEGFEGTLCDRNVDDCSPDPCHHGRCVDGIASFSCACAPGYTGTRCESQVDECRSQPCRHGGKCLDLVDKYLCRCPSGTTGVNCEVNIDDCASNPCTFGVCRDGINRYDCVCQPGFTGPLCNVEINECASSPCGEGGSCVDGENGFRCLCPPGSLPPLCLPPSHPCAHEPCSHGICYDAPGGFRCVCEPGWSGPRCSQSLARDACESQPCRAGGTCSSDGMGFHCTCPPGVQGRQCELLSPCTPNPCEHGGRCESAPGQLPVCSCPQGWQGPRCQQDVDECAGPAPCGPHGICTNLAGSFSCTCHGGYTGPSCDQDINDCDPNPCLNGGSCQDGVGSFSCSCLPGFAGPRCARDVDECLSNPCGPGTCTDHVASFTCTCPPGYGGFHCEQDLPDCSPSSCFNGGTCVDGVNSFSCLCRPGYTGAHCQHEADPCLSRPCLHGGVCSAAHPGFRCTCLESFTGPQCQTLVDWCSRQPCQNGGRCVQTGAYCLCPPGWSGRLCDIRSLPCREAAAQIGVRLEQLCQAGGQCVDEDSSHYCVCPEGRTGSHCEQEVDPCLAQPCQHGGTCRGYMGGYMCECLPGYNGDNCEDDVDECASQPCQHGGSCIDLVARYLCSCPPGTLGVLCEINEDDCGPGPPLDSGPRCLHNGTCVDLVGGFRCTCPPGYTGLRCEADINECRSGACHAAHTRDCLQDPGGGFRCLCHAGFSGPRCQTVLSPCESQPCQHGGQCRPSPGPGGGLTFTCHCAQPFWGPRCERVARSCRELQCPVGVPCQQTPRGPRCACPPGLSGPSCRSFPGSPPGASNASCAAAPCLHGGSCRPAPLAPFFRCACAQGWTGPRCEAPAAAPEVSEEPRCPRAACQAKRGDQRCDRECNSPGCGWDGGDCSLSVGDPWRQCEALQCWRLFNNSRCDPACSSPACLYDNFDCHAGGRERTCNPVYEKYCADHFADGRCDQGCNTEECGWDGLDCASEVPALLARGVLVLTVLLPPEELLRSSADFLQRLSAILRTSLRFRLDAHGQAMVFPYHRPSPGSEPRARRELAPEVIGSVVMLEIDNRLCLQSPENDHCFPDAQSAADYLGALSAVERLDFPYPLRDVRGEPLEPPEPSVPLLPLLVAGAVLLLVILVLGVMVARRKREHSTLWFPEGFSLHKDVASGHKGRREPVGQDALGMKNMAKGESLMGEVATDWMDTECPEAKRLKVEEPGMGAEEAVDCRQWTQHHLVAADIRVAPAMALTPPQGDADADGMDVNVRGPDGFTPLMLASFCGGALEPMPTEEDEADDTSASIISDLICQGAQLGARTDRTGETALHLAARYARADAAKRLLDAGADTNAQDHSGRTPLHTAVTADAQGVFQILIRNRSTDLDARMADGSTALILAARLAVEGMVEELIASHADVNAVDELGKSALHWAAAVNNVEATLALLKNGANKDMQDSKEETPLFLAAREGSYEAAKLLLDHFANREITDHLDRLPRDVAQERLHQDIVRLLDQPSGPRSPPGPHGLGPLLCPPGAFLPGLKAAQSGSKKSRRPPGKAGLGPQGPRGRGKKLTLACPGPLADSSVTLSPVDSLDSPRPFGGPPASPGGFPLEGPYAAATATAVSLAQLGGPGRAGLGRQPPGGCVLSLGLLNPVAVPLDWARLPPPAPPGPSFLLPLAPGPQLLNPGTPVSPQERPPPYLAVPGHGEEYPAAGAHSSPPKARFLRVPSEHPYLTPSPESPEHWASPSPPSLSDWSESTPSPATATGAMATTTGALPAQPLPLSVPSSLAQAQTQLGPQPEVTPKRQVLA
Sequence of Torsin-1A-interacting protein 2 (Homo sapiens) (Q8NFQ8 whole entry, looked up): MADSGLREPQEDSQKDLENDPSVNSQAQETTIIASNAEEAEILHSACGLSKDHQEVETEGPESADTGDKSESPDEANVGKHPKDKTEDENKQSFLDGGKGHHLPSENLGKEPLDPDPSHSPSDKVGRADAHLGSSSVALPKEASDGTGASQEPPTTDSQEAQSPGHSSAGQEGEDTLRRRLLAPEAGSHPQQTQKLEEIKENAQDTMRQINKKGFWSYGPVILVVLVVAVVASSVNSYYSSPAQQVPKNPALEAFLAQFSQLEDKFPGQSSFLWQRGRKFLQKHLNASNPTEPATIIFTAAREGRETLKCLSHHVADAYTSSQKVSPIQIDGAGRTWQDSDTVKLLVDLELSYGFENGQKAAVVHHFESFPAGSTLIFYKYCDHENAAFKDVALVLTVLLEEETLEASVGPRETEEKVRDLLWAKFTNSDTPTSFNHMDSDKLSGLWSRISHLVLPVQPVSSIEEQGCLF
Sequence of Pro-neuregulin-1, membrane-bound isoform (Homo sapiens) (Q02297 whole entry, looked up, the tested form may be a part, canonical isoform): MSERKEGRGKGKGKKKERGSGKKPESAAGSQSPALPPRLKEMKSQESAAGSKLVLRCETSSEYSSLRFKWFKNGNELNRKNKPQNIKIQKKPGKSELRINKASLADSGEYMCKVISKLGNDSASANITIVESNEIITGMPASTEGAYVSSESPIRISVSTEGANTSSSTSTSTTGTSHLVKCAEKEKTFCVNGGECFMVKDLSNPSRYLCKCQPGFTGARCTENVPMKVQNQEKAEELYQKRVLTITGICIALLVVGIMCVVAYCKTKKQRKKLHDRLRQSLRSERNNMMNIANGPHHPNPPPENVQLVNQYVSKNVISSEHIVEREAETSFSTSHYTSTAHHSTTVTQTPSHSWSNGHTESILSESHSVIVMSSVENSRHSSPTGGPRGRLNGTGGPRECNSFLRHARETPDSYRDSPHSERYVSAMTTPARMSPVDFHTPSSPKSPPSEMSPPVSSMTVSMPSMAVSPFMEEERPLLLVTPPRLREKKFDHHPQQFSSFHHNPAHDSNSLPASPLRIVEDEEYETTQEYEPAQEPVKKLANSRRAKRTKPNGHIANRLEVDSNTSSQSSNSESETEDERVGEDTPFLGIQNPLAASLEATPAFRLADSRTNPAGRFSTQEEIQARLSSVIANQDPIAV

Turning to `C=C[C@H](C)[C@@H](OC(=O)Nc1ccc(OC)cc1)c1ccc(O)c2ccccc12`, the composite z-score is 0.358 in test [1]; 0.357 in test [2]; -0.142 in test [3]; -0.225 in test [4]; -1.53 in test [5]; 0.3 in [6]. Moreover, the composite z-score was 1.27 in test [7]; -0.344 in test [9]; -0.37 in test [10]; 0.0444 in [11]; 1.63 in test [15]; -0.266 in [17]. In addition, the results for the composite z-score in test [18], in [19] and in test [20] were 0.823, 0.0291 and -0.275, respectively. The z-score in [8] is 4.09 (inactive); in [12], -24.6 (active); in [13] it was -20.8 (active); in [14] it was -3.58 (inactive); in test [16], 0.431 (inactive).
On to `CCOC(=O)C[C@H]1[C@H](OC(=O)c2ccc(C(=O)c3ccccc3)cc2)[C@@H](NC(=O)c2ccccc2)c2cc(OCCCO)ccc2N1C(=O)Cc1ccc(OC)cc1`, for which the composite z-score in [1] was 0.0814; in test [2], 0.128; in test [3], -0.0502; in test [4], 0.153; in test [5] it was 0.12; in test [6], -0.126. Moreover, the composite z-score in [7] is 0.532; in test [9], 0.0512; in [10] it was -0.0237; in test [11] it was 0.355; in [15] it was 0.84; in [17] it was 0.0283. Also, the composite z-score in [18] was 0.49; in [19], 0.0805; in [20] it was -0.142. In addition, the z-score was -1.09 (inactive) in test [8]; 0.0572 (inactive) in test [12]; -0.682 (inactive) in [13]; -0.0292 (inactive) in [14]; 0.0663 (inactive) in [16].
In the case of `CC(C)NC(=O)[C@@]1(c2ccc([N+](=O)[O-])cc2)CC(=O)N(C2CCCCC2)[C@@H]1c1ccc(CO)cc1I`, the composite z-score in test [1] is 1.12; in test [2] it was 0.586; in test [3], -0.0548; in test [4] it was -0.0891; in test [5] it was -0.0016; in test [6], 0.662. For the same molecule, the composite z-score in test [7] came out at 1.12; in test [9] it was 0.178; in test [10], 0.426; in test [11] it was 1.03; in test [15], 2.33; in [17], 0.134. Moreover, the composite z-score is -0.941 in test [18], -0.0996 in test [19] and -0.0185 in test [20]. In addition, the z-score is 0.286 (inactive) in [8]; 0.719 (inactive) in test [12]; 0.475 (inactive) in test [13]; 2.6 (inactive) in [14]; 1.21 (inactive) in test [16].
Turning to `O[C@@H](Cc1ccccc1)[C@H]1C2C=CCCC=C2CN1Cc1cccc(Cl)c1` (stereo not given in full), the composite z-score in [1] is -0.328; in [2], -0.0571; in test [3] it was -0.0075; in test [4], 0.617; in test [5] it was 0.944; in [6], 0.898. In addition, the composite z-score is 1.19 in test [7]; 0.61 in test [9]; -0.214 in [10]; 1.42 in test [11]; 1.17 in [15]; -0.101 in test [17]. Further, the composite z-score in test [18] is 0.728; in test [19], 1.12; in test [20] it was -0.0039. In addition, the z-score in [8] is -1.45 (inactive); in test [12], -0.14 (inactive); in test [13], -2.92 (inactive); in test [14], -0.742 (inactive); in [16], 1.35 (inactive).
For `O=C1C2C=CC(C(O)c3cc(C(F)(F)F)cc(C(F)(F)F)c3)N(n3cnnc3)C2C(=O)N1Cc1ccccc1` (stereo not given), the composite z-score was -0.153 in [1]; 0.0607 in test [2]; -0.0628 in test [3]; -0.251 in test [4]; 0.203 in test [5]; 0.339 in test [6]. Further, the composite z-score in [7] is -0.159; in test [9] it was 0.368; in [10], 0.144; in test [11], 0.369; in [15], 2.5; in test [17] it was -0.191. Besides, the composite z-score in test [18] is -0.267; in test [19] it was 0.679; in test [20], -0.139. The z-score in [8] was 1.1 (inactive); in [12], -0.572 (inactive); in [13] it was 0.685 (inactive); in test [14], -0.384 (inactive); in test [16] it was 0.0068 (inactive).
